# Screens as filed in PubChem.
# The list is not random: actives were taken first. Their share in the collection is about 19%.
# TDP1 cell noCPT: qHTS for Inhibitors of human tyrosyl-DNA phosphodiesterase 1 (TDP1): qHTS in cells in absence of CPT; DT40 Tdp1-/- hTDP1 cells, no CPT, ATP luminescence, 48 h; Potency, µM (series often up to 46.2 µM), without a hit: top-dose activity change, negative = growth inhibition, actives largely listed as inhibitors; 420,000 tested, 15% active; AID 686978, 2013; also: potency is read from the fitted curve at half-maximal effect; % is scaled to controls: 0 for no effect and ±100 for the full control effect; nearly all actives have a fitted effect of over 55% in size
#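 Camptothecin absent (DMSO only). Human TDP1-complemented DT40 knockout cells, 400 cells/well, 37 °C for minimum 48 hr; ATP measured via CellTiter-Glo, 30 min dark incubation, luminescence.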
# IL-1B inflam inh: inhibitors of inflammasome signaling (IL-1 beta secretion) | THP-1 LPS/ATP IL-1B secretion, AlphaLISA, 16 h; stronger effect = lower value | activity change, % at 57.5 µM | 360,000 tested, 4.7% active; in the data active = activity change below about -50%; inconclusive = mostly about -30% to -49%; also: % is scaled to controls: 0 for no effect and ±100 for the full control effect
#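 Secreted IL-1B measured by AlphaLISA bead assay after 16 h compound exposure of THP-1 cells; compounds (final up to 57.5 uM) added 1 h before LPS (250 ng/mL) and ATP (1.25 mM) stimulation; lower signal means less secretion.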
# HepG2 tox: kills HepG2 cells in TGF-b inhibitor counter-screen. HepG2 CAGA-GFP viability, ATP luminescence, 18 h. Potency, µM (doses to about 46.1 µM), without a hit: at the top dose activity change, negative = cytotoxicity, hits mostly cytotoxic. 410,000 tested, 0.76% active. AID 588856; also: potency is read from the fitted curve at half-maximal effect
#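 HepG2 CAGA-GFP cells (1000/well, DMEM with 1% FBS) received compound, then TGF-beta at 500 pg/mL final, and were incubated 18 hours at 37 degrees C. Viability was read by CellTiter-Glo luminescence. Media-only wells were set as complete cell-killing and DMSO as no toxicity.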
# TDP1 block: TDP1 (human) enzyme inhibition; recombinant TDP1, AlphaScreen DNA substrate cleavage; Potency, µM (highest dose often 130 µM), for the others: top-dose activity change, negative = inhibition, hits mostly inhibitors; 350,000 tested, 0.28% active; also: potency is read from the fitted curve at half-maximal effect; % is scaled to controls: 0 for no effect and ±100 for the full control effect; nearly all actives have a fitted effect of over 40% in size
# Target sequence (Q9NUW8 whole entry, looked up): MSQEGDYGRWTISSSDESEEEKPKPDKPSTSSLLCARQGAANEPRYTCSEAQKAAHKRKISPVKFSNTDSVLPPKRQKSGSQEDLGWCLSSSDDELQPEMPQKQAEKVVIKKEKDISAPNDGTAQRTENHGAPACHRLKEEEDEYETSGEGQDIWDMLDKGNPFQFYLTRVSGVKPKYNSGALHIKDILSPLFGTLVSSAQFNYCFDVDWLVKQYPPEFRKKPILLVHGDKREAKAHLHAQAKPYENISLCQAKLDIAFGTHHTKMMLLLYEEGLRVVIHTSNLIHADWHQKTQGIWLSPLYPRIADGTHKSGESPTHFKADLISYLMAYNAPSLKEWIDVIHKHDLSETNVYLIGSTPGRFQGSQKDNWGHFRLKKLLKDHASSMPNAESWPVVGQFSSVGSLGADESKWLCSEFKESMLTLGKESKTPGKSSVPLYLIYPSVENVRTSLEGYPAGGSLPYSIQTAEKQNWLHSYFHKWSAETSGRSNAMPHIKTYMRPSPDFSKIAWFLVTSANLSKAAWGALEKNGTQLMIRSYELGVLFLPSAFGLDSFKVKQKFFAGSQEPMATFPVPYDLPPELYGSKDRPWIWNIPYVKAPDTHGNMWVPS
#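 Recombinant E. coli-expressed Tdp1 (1 nM) preincubated with compound 15 min at RT, then 5'-biotin/3'-phosphotyrosine-FITC DNA substrate (15 nM) added for 5 min. AlphaScreen beads (10 ug/ml) added, 10 min RT; tyrosine-FITC cleavage read as signal loss.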
# DT40 TDP1 CPT: growth inhibition of DT40 Tdp1-/-;hTDP1 cells with camptothecin (screen for TDP1 inhibitors); 420,000 tested, 12% active; AID 686979; chicken DT40 Tdp1-/-;hTDP1 cells + 20 nM CPT, ATP luminescence, 48 h; Potency, µM (top dose mostly 46.2 µM), for inactives: top-dose activity change, negative = growth inhibition, usual class: inhibitors; also: potency is read from the fitted curve at half-maximal effect; % is scaled to controls: 0 for no effect and ±100 for the full control effect; nearly all actives have a fitted effect of over 55% in size
#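 Chicken DT40 Tdp1-/- cells stably complemented with human TDP1 were seeded at 400 cells/well in medium containing 20 nM camptothecin, exposed to pin-transferred compounds, and grown at 37 °C for at least 48 hr. Viability was read as ATP luminescence.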
# TGFb SMAD3 inh: blocks TGF-b signaling | 410,000 tested, 1.2% active | Potency, µM (top dose mostly 46.1 µM), for the others: top-dose activity, negative = inhibition, hits mostly inhibitors | HepG2 CAGA-GFP TGF-b/SMAD3 reporter, GFP fluorescence, 18 h; TGF-beta stimulated, 500 pg/mL final | AID 588855; also: potency is read from the fitted curve at half-maximal effect; % is scaled to controls: 0 for no effect and ±100 for the full control effect; nearly all actives have a fitted effect of over 65% in size
#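 Read-out: total well GFP (ex488/em500-530) summed from mean per-cell fluorescence. Cells: HEPG2 CAGA-GFP, 1% FBS DMEM, 18 h at 37 degrees C with 500 pg/mL final TGF-beta. Unstimulated wells served as the full-inhibition control; stimulated DMSO wells = 0%.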
# An asterisk follows results filed as active; ? = inconclusive; · = not tested or not shown; [ ] = another dose, or the depositor's remark. Unless noted, calls follow the shape of the dose curve; as a rule, active = well fitted curve in the direction sought with a large enough effect; inconclusive = small, poorly fitted or top-dose-only effect, or another doubt; inactive = no such curve, though single readings can be large; an effect the other way counts as inactive or inconclusive.
SMILES,TDP1 cell noCPT,IL-1B inflam inh,HepG2 tox,TDP1 block,DT40 TDP1 CPT,TGFb SMAD3 inh
CC(=O)c1ccc(NC(=O)CN(C)S(=O)(=O)c2cc3c(cc2C)NC(=O)CO3)cc1,?,·,-12%,1%,-15%,9%
CCN(CC)c1ccc(/C=C/c2ccnc3ccccc23)cc1,18µM*,·,-45%,·,?,105%
COc1cc(N/C=C(\C(C)=O)c2ccccc2)cc(OC)c1,·,·,·,3%,·,·
COc1ccccc1C(=O)N[C@@H]1c2ccccc2C2(CCN(Cc3cccnc3)CC2)[C@H]1O,?,·,·,·,6%[9.04 µM],·
O=S1(=O)NC2c3ccccc3CC2O1 (centres undefined),?,7,4%,·,12µM*,1%
CN(CCO)c1c2c(nc3cc(-c4cccc(F)c4)nn13)CCCC2,21µM*,-25,-35%,-9%,?,-3%
CCNC(=S)N/N=C(\C)c1ccc(Cl)s1,4.1µM*,0,7%,8%,4.1µM*,-4%
COc1ccc(OC)c(NC(=O)Cn2c(=O)cc(-c3ccccc3)c3c(C)nn(C)c32)c1,21µM*,·,6%,-10%,?,-2%
COC(=O)c1ccc2nc(C3CCCCC3)c(Cc3cccc(Cl)c3)n2c1,16µM*,12,-27%,·,?,?
Cc1cc(OC(C)C)c2c(-c3ccccc3)cc(=O)oc2c1,?,44,-2%,-7%,23µM*,2%
Fc1ccc(Nc2ncnc3onc(-c4ccc(Cl)cc4)c23)cc1Cl,18µM*,·,-10%,-1%,?,?
Cc1cc(=O)n2cccc(O)c2n1,4.6µM*,-57*,-16%,2%,3.7µM*,14%
CC(C)c1ccc(NC(=O)C2(C)Cc3c(-c4ccc(C(N)=O)cc4)ccnc3O2)cc1 (centres undefined),16µM*,9,-19%,·,16µM*,21%
Cc1[nH]n(-c2ccccc2)c(=O)c1N=Nc1ccccc1O,0.41µM*,124,-50%,11%,0.52µM*,?
c1csc(CNc2nc(CN3CCCC(c4nc5ccccc5o4)C3)nc3ccccc23)c1 (centres undefined),?,·,·,·,11%[9.04 µM],·
Cc1ccc(S(=O)(=O)Nc2ccccc2NS(=O)(=O)c2ccc(C)cc2)cc1,-12%,28,-36%,·,-10%,?
O=C(NCCc1nnc2n1CCN(Cc1ccc3c(c1)CCO3)CC2)c1ccco1,-8%,·,·,·,-5%,·
COc1cccc(NC(=O)CC(C)=O)c1,-16%,-3,3%,6%,-7%,-17%
COCCn1c(CNC(=O)c2cc(OC)c(OC)c(OC)c2)nc2cccnc21,-13%,·,1%,3%,-18%,9%
O=C(CCc1ccccc1)NCC(c1ccco1)N1CCc2ccccc21 (centres undefined),4.1µM*,-7,-2%,·,4.6µM*,?
CC1CCC(NC(=O)c2ccc3c(c2)N(Cc2ccccc2F)C(=O)c2ccccc2S3)CC1 (centres undefined),?,·,12%,4%,?,0%
COCCCN1C(=O)C(CC(=O)NCCc2ccccn2)CC(C(=O)N2CCOCC2)=C1C (centres undefined),-1%,24,-5%,·,3%,-3%
COc1ccc(CN2C(=O)C(CC(=O)NCc3cccs3)CC(C(=O)N3CCOCC3)=C2C)cc1 (centres undefined),-23%,-17,0%,·,-10%,5%
CC(C)(C)c1ccc(C(=O)NC2(C(F)(F)F)NC(=O)N(CCc3ccccc3)C2=O)cc1 (centres undefined),23µM*,·,20µM*,-2%,21µM*,10µM*
CCOc1ccc(S(=O)(=O)N2CCN(c3nc(-c4ccccc4)nc4ccccc34)CC2)cc1,-16%,·,·,0%,5%,·
SMILES,TDP1 cell noCPT,IL-1B inflam inh,HepG2 tox,TDP1 block,DT40 TDP1 CPT,TGFb SMAD3 inh
Cc1ccc(S(=O)(=O)N2CCN(C(=O)N(C)C)CC2)cc1,14%,-2,-23%,10%,-23%,-1%
CCOC(=O)[C@]12CCC=C1N(Cc1ccc3c(c1)OCO3)C(=O)[C@H](CC(=O)NCCCCc1ccccc1)C2,21µM*,-69*,·,·,?,·
CCc1ccc(-c2nn(CC(=O)NCc3ccccc3)c3c2cnc2ccc(C)cc23)cc1,-13%,·,5%,1%,-11%,4%
Nc1nc2ccccc2cc1C(=O)NCc1ccc(Cl)cc1Cl,5.8µM*,30,·,·,16µM*,·
COC(=O)c1ccc2c(=O)n(Cc3ccco3)c(SCC(=O)Nc3cc(C)on3)nc2c1,-3%,4,2%,0%,-26%,-1%
CCOC(=O)c1sc2ncn(CC(=O)Nc3ccc(C)cc3C)c(=O)c2c1C,-9%,·,-22%,6%,-15%,0%
CC(=O)Nc1ccc(S(=O)(=O)N/N=C/c2ccc(C)s2)cc1,-3%,-3,-46%,0%,?,2%
Cc1cc(C)cc(-n2ccnc2SCC(=O)Nc2cccc3ccccc23)c1,18µM*,·,-22%,13%,21µM*,?
CCCCn1nnnc1C(c1ccccc1)N1CCN(c2ccc(C(F)(F)F)cc2[N+](=O)[O-])CC1 (centres undefined),18µM*,-12,·,·,?,·
Cc1cccc(CCNC(=O)C2CCCN(c3cnccn3)C2)c1 (centres undefined),?,0,4%,2%,-4%,13%
COc1ccc(-c2csc(NC(=O)CSCC(=O)Nc3cc(C)on3)n2)cc1OC,?,48,-5%,0%,?,-8%
Cc1nn(C(C)C(=O)N/N=C/c2ccc(N(C)C)cc2)c(C)c1[N+](=O)[O-] (centres undefined),-18%,6,9%,4%,-21%,-15%
CC1CC(C)(C)CC2(C1)NC(=O)N(CC(=O)N1CCN(S(=O)(=O)c3ccc(F)c(F)c3F)CC1)C2=O (centres undefined),?,?,-18%,·,?,-14%
CCOC(=O)c1c(C)oc2nc(C)nc(NCc3ccc(OC)cc3)c12,?,·,-2%,2%,?,1%
CCc1nc(SCC(=O)N2CCN(c3ccccc3)CC2)c2oc3ccccc3c2n1,21µM*,-67*,-23%,2%,26µM*,5%
CCOC(=O)C1=C(C)Nc2ccccc2N=C1NC(=O)c1oc2ccccc2c1COC,16µM*,0,-23%,-1%,21µM*,?
